Hits are enriched below; roughly 2.1% of the tested compounds scored in any of these assays.
NR2F2 inh: blocks human COUP-TFII nuclear receptor | HEK293T NGFI-A luciferase reporter, luminescence | AID 686940 | 370,000 compounds, 0.7% hits | inhibition, % at 8.6 µM;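 active means inhibition above a per-plate cutoff, mean inhibition of test wells between control levels plus 3 SD, cut at about 38% in these data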;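 further: cells cotransfected with COUP-TFII expression vector driving the NGFI-A reporter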
GalR3 antag: human GalR3 antagonism | O60755 | inhibition, % at 3 µM | 360,000 compounds, 0.44% hits | HEK293 GalR3-CNG cAMP membrane potential fluorescence; galR3 body fused to GalR1 C-terminus | AID 651719;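 active means inhibition above the screen-wide average plus 3 SD, cut at about 13% in these data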;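 further: forskolin and galanin both at EC90 stimulate the cells; cAMP rise reported by CNG channel membrane potential dye signal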
Target sequence (O60755 1-299 limits assumed): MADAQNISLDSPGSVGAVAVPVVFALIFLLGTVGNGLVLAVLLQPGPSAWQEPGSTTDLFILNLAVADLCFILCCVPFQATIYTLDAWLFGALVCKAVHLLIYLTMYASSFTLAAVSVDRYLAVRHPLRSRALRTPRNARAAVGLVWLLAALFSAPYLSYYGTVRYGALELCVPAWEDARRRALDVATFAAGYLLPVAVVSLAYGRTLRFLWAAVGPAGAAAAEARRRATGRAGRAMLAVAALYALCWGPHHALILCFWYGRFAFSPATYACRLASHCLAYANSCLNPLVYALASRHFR
HIV Env fusion: inhibitors of HIV Env-mediated cell fusion | AID 651610 | HeLa-JRFL Env/CEM21 cell fusion, luciferase | 360,000 compounds, 1.1% hits | inhibition, % at 12.3 µM;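 active means mean replicate inhibition score of at least 50 and every replicate individually at or above 50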
aDG glyco act: increases alpha dystroglycan glycosylation | 360,000 compounds, 0.22% hits | AID 624168 | activation, % at 10 µM | Pro5-aDG cells, alpha-DG glycosylation AlphaScreen (IIH6); 0% Pro5, 100% B10-LARGE cell signal;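 active means activation of at least 8% versus controls, or a plate z-score of at least 8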;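 further: Pro5 are CHO cells carrying HIG-tagged alpha-DG that lacks glycosylation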
Gli-Sufu block: antagonists of Gli-Sufu signaling; Sufu-KO-LIGHT fibroblasts, Gli luciferase reporter luminescence; inhibition, % at 5 µM; 340,000 compounds, 0.74% hits;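 active means inhibition above about 55%, limit read from the data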
Numbers stand for hits; n = inactive; x = no result given; ! = repeats disagree; [ ] = another dose, or the depositor's remark.

SMILES | NR2F2 inh | GalR3 antag | HIV Env fusion | aDG glyco act | Gli-Sufu block
OCCNCc1cc(Br)ccc1OCc1ccccc1 | n | n | n | n | n
Cn1nccc1C(=O)N/N=C/c1c(O)ccc2ccccc12 | n | n | 66 | n | 85
Cc1noc(C)c1NC(=O)N(C)C[C@@H]1OCCCC[C@H](C)Oc2ccc(NS(C)(=O)=O)cc2C(=O)N([C@@H](C)CO)C[C@H]1C | x | x | n | x | x
CC(C)OP(=O)(c1ccc(N(C)C)cc1)C(O)c1ccc(C(C)C)cc1 (stereo not given) | n | n | 73.9 | n | n
O=C(C[C@H]1CC[C@@H](NC(=O)NC2CCCCC2)[C@H](CO)O1)NCc1ccc(Cl)cc1 | x | x | n | x | x
O=C(N/N=C/c1ccc([N+](=O)[O-])s1)c1ccncc1 | x | x | x | 12.1 | n
C[C@H]1CN([C@@H](C)CO)C(=O)c2cc(-c3cccc(C#N)c3)cnc2O[C@H]1CN(C)Cc1ccc(F)cc1 | x | x | n | x | x
CCCCCCCCN1C(=O)[C@@H](CC(=O)NCc2cccc3ccccc23)C[C@@]2(C(=O)OC)C1=C[C@H](C(C)(C)C)O[C@@H]2C | n | n | 63.2 | x | x
O=C(C[C@H]1C[C@@H]2c3cc(NS(=O)(=O)c4ccc(F)cc4)ccc3O[C@@H]2[C@H](CO)O1)NCc1ccc(Cl)cc1 | x | x | 86.3[16.7 µM] | x | x
CC(C)C1CC(N(C)C)=CC(=S)N1 (stereo not given) | n | n | 58.3 | x | x
O=C(c1ccc(C(F)(F)F)cc1)N(CCCn1ccnc1)C(c1ccccn1)c1nc2ccccc2[nH]1 (stereo not given) | n | n | 64.7 | n | x
CN(C[C@H](Cc1ccccc1)N(C[C@H](CC1CCCCC1)N(CCc1ccccc1)N=O)N=O)N=O | n | n | 67.3 | n | n
C[C@H]1CCCCO[C@@H](CN(C)C(=O)CCC(F)(F)F)[C@@H](C)CN([C@@H](C)CO)C(=O)c2cc(NS(=O)(=O)c3cn(C)cn3)ccc2O1 | x | x | n | x | x
Oc1ccc2ccccc2c1N=Nc1ccccn1 | n | n | x | n | n
COc1cc(C=NO)nc(-c2ccccn2)c1 | n | n | n | n | 87
CCCNC(=O)C[C@@H]1CC[C@H]2[C@@H](COc3ccc(NC(=O)CCC)cc3C(=O)N2C)O1 | x | x | n | x | x
COc1cccc(C(=O)NCCSc2c(C)[nH]c3ccccc23)c1OC | n | n | n | n | n
O=C(C[C@H]1C[C@@H]2c3cc(NS(=O)(=O)c4ccc(F)cc4)ccc3O[C@@H]2[C@H](CO)O1)NCCc1ccccc1 | x | x | 75.1[16.7 µM] | x | x
O=C(C[C@@H]1C=C[C@H](NC(=O)CC2CC2)[C@H](CO)O1)NCc1ccc(-c2ccccc2)cc1 | x | x | n | x | x
Cc1noc(C)c1NC(=O)Nc1ccc2c(c1)C(=O)N([C@H](C)CO)C[C@@H](C)[C@H](CN(C)S(=O)(=O)c1ccc(F)cc1)OCCCC[C@H](C)O2 | x | x | n | x | x
COCC(=O)Nc1ccc2c(c1)[C@H]1C[C@@H](CC(=O)NCc3ccc(OC)cc3)O[C@@H](CO)[C@H]1O2 | x | x | n | x | x
O=C1CC(c2ccc3c(c2)OCCO3)Oc2ccccc21 (stereo not given) | n | n | n | n | n
CCCCN1/C(=C/c2ccc3ccccc3[n+]2CC)Sc2ccccc21 | x | x | x | 8.4 | 88.0
Cc1oc(-c2ccc(Cl)cc2)nc1CN1CCCC(C(=O)NCc2ccccn2)C1 (stereo not given) | n | n | n | n | n
CCOC(=O)C(C(C)=O)c1c(Br)c(O)c(O)c2c(C(=O)c3ccc(C)cc3)coc12 (stereo not given) | n | n | 108.2 | n | n
SMILES | NR2F2 inh | GalR3 antag | HIV Env fusion | aDG glyco act | Gli-Sufu block
COCCn1c(C)cc(C(=O)CSc2nnc(C)s2)c1C | n | n | 63.0 | n | n
O=C(C[C@@H]1CC[C@H](NC(=O)c2ccccc2)[C@@H](CO)O1)NCCc1ccncc1 | x | x | n | x | x
CCOC(=O)C1=C(CC)Nc2ccccc2N=C1NC(=O)c1cc(C)on1 | n | n | x | n | n
C[C@@H]1CCCCO[C@@H](CN(C)C(=O)Nc2ccc(C(F)(F)F)cc2)[C@H](C)CN([C@@H](C)CO)C(=O)c2cc(NS(=O)(=O)c3cccs3)ccc2O1 | x | x | n | x | x
CCc1ccc([C@H]2[C@@H]3C(=O)C[C@@H]4C(=O)N(C5CCCCC5)C(=O)[C@@H]4[C@@H]3CN2S(=O)(=O)c2ccc(C)cc2)cc1 | n | n | 155.3 | n | x
COc1ccc(-n2ncc3c(N4CCCCC4)ncnc32)cc1 | x | x | x | n | 56
CN(C[C@@H](CC1CCCCC1)N(C[C@H](Cc1ccccc1)N(CCc1ccccc1)N=O)N=O)N=O | n | n | 83.6 | n | n
CCS(=O)(=O)NCC[C@@H]1CC[C@@H](NC(=O)C2CCCC2)[C@@H](CO)O1 | x | x | n | x | x
O=C(O)C[C@@H]1C=C[C@@H](NC(=O)Nc2ccccc2)[C@H](CO)O1 | x | x | 58.5[16.7 µM] | x | x
CN1C(=O)c2cc(NC(=O)c3ccc(F)c(F)c3)ccc2OC[C@@H]2O[C@@H](CC(=O)N[C@H]3CCN(Cc4ccccc4)C3)CC[C@@H]21 | x | x | n | x | x
COc1ccc(COC(=O)N/N=C(\C)CC(=O)NCc2ccc(Cl)cc2)cc1 | n | n | n | n | n
C[C@@H]1CN([C@H](C)CO)C(=O)c2cc(NC(=O)Cc3ccccc3)ccc2O[C@@H]1CN(C)Cc1ccc(-c2ccccc2)cc1 | x | x | n | x | x
O=C(CSc1nnc(Cc2cccs2)n1Cc1ccco1)Nc1ccc(Cl)cc1Cl | n | n | 59.1 | n | n
CC/C(=C/c1ccccc1)c1cccc2[nH]c3c(OC)cccc3c12 | n | n | 58.1 | n | n
CC(=O)N1CCN(C(=O)c2cc3ccccc3o2)CC1 | n | n | n | n | n
CC1CCC(C(C)C)C(OC(=O)C[n+]2cc(-c3ccc(Cl)cc3)n3c2CCCCC3)C1 (stereo not given) | n | n | 60.4 | n | 65.0
CC(C)(C)c1ccc(C(=O)CCCSC2=C(C#N)C(c3ccco3)C3=C(CCCC3=O)N2)cc1 (stereo not given) | n | n | 79.0 | n | n
O=C(NCc1cccc(F)c1)[C@@H]1[C@@H](CO)[C@@H]2Cn3c(ccc(-c4cccnc4)c3=O)[C@H]1N2CC1CC1 | x | x | 67.1[16.7 µM] | x | x
COc1ccc(Cl)cc1NC(=O)C(C)NC(c1ccccc1)c1ccccc1 (stereo not given) | n | n | 59.0 | n | n
C[C@H]1CN([C@@H](C)CO)C(=O)c2cccc(NS(=O)(=O)c3ccc(F)cc3)c2O[C@@H]1CN(C)S(=O)(=O)c1cn(C)cn1 | x | x | n | x | x
CC(NC(=O)CSc1nc2sc3c(c2c(=O)n1-c1ccccc1)CCCC3)c1ccccc1 (stereo not given) | n | n | 103 | n | n
O=C(C[C@H]1CC[C@@H](NC(=O)Nc2ccccc2F)[C@@H](CO)O1)NCc1ccc(Cl)cc1 | x | x | 59.5[16.7 µM] | x | x
CO[C@@H]1CN(C)C(=O)c2cccc(C#N)c2OCC[C@@H]2CC[C@@H](OC)[C@@H](CN(C)C(=O)[C@H]1C)O2 | x | x | n | x | x
CCCCC1(Cc2ccc(OC)c([N+](=O)[O-])c2)C(=O)N(c2ccccc2)N(c2ccccc2)C1=O | n | n | 118.4 | n | n
C[C@@H]1CN([C@H](C)CO)C(=O)Cc2cc(NC(=O)Nc3ccccc3)ccc2O[C@@H]1CN(C)S(=O)(=O)c1cn(C)cn1 | x | x | n | x | x
C[C@@H]1CN([C@H](C)CO)S(=O)(=O)c2ccc(-c3cccnc3)cc2O[C@H]1CN(C)C(=O)C1CCC1 | x | x | n | x | x
C[C@H]1CN([C@@H](C)CO)C(=O)c2cc(NC(=O)CCC(F)(F)F)ccc2O[C@@H]1CN(C)CC1CC1 | x | x | n | x | x
COc1ccc(NC(=O)Nc2ccc3c(c2)C(=O)N([C@@H](C)CO)C[C@@H](C)[C@H](CN(C)S(=O)(=O)c2ccc(Cl)cc2)OCCCC[C@@H](C)O3)cc1 | x | x | n | x | x
